# Records with an inconclusive call do not appear. A call without a number means that no potency is given here. Active and inactive are the calls of the source. Unless noted, calls follow the shape of the dose curve; as a rule, active = well fitted curve in the direction sought with a large enough effect; inconclusive = small, poorly fitted or top-dose-only effect, or another doubt; inactive = no such curve, though single readings can be large; an effect the other way counts as inactive or inconclusive.
# Tests used:
# Papain (Carica papaya) = Papain (Carica papaya) (UniProt P00784); experiment: Primary qHTS assay for inhibitors of the protease papain (AID 1645873);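 also: papain turnover of Z-FR-AMC read as the AMC fluorescence gain over 10 min; series mostly up to about 50 µM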
# Chain of Papain (Carica papaya) (P00784 whole entry, looked up, the tested form may be a part): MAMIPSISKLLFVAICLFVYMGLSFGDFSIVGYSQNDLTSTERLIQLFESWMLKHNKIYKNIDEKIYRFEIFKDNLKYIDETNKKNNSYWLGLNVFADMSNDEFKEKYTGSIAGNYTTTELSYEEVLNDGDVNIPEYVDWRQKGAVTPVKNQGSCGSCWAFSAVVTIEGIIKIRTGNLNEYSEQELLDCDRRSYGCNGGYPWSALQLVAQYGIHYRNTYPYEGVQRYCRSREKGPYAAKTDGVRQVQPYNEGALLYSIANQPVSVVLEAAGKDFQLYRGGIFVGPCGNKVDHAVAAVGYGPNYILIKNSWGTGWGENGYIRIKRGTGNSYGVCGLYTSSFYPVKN
# [1] = Primary qHTS for inhibitors of nuclear receptor binding SET domain protein 2 (NSD2) in an isogenic RCH-ACV NSD2 p.E1099K mutant (9B) (AID 1645876); also: nearly all actives have a fitted effect of over 70% in size
# [2] = target: Cytochrome P450 2D6 (Homo sapiens) (UniProt P10635); experiment: Cytochrome P450 family 2 subfamily D member 6 (CYP2D6) small molecule antagonists: luciferase biochemical (cell-free) qHTS assay (AID 1645840; active = well fitted curve in the direction sought with a large enough effect in the repeat runs; an effect the other way counts as inactive or inconclusive; also: series mostly up to about 57 µM; nearly all actives have a fitted effect of over 55% in size)
# Chain of Cytochrome P450 2D6 (Homo sapiens) (P10635 whole entry, looked up): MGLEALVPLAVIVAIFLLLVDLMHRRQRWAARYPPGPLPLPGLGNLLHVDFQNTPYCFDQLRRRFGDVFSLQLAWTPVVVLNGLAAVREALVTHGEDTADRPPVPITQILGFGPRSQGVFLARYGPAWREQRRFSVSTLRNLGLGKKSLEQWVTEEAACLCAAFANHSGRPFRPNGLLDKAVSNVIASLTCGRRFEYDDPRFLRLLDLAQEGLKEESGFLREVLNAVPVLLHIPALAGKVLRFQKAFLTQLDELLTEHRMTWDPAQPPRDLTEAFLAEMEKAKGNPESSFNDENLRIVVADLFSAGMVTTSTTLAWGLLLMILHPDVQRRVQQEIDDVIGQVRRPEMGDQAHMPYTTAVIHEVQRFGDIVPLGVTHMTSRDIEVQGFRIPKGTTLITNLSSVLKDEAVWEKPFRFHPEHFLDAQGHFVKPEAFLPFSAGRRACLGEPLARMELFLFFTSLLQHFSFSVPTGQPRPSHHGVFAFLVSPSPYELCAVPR
# Outline: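 P450-Glo luminescent screen: recombinant CYP2D6 enzyme–proluciferin substrate mix preincubated with compound 10 min at room temperature, then NADPH regeneration added for 1 h at room temperature. Detection reagent added for 20 min; luciferin light read as relative luminescence units.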
structure (smiles),measurement,setting,value
O=[N+]([O-])/C=C/c1ccc2c(c1)OCO2,Potency,Papain (Carica papaya),inactive
COC(=O)C12C(=O)C(C)(O)C(=O)C1(C)C(C)=CC1C34CCC(OC3=O)C(C)(CO)C4CCC12C (stereo not drawn),Potency,[1],inactive
CCCC(C)C1(CC)C(=O)NC(=O)NC1=O (stereo not drawn),Potency,[2],inactive
